# Source: PubChem BioAssay (NCATS)
# Records with an inconclusive call do not appear. Entries that show only a call come without a potency. A number with no mark means an inactive call. The source made the active and inactive calls. The call rests on the fitted dose curve; in most records, active means well fitted cell-killing curve with a large enough effect; inconclusive means small, poorly fitted or top-dose-only effect; inactive means no such curve, though single readings can be large or run the other way.
# How the values were obtained:
# [1] = qHTS of pediatric cancer cell lines to identify multiple opportunities for drug repurposing: Primary screen for Rh30 cells (AID 1347107); conditions: Rh30 rhabdomyosarcoma viability, CellTiter-Glo luminescence, 48 h; series mostly up to 46 µM; further: nearly all actives have a fitted effect of over 75% in size
# Outline: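 Cells (500-1,000/well) in growth media were settled 5 h at 37 degrees C, then given compounds for 48 h. Viability was read as CellTiter-Glo luminescence. Primary runs used MIPE at 11 points (0.78 nM-46 µM) and NPC at 8 points (0.59 nM-46 µM); follow-ups used 11 points.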
# [2] = qHTS of pediatric cancer cell lines to identify multiple opportunities for drug repurposing: Primary screen for Rh41 cells (AID 1347108); conditions: Rh41 rhabdomyosarcoma viability, CellTiter-Glo luminescence, 48 h; series mostly up to 46 µM;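 further: luminescence drop marks cytotoxic hits; nearly all actives have a fitted effect of over 70% in size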
# Outline: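 ATP-based luminescence (CellTiter-Glo) quantifies viability after a 48-hour exposure. Compounds are dosed across 8 or 11 final concentrations; DMSO and 2.3 µM bortezomib serve as controls.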
compound,measurement,setting,value
c1ccc2c(CC3=NCCN3)cccc2c1,outcome,[1],inactive
same,Potency,[2],inactive
C/C(=C(\CCOP(=O)(O)O)SC(=O)c1ccccc1)N(C=O)Cc1cnc(C)nc1N,"activity change, negative = cytotoxic",[1],26.4% [at 4.84 µM]
same,"activity change, negative = cytotoxic",[2],27.9% [at 4.84 µM]
CC(O)COc1ccccc1 (stereo not drawn),outcome,[1],inactive
C=CCn1c(=O)n([C@@H]2O[C@H](CO)[C@@H](O)[C@H]2O)c2nc(N)[nH]c(=O)c21,outcome,[1],inactive
same,Potency,[2],inactive
N[C@H]1C(O)O[C@H](CO)[C@@H](O)[C@@H]1O (stereo partly drawn),outcome,[1],inactive
same,Potency,[2],inactive
O=c1cc(CO)occ1O,outcome,[1],inactive
same,Potency,[2],inactive
COc1ccc2cc1Oc1ccc(cc1)C[C@H]1c3c(cc4c(c3Oc3cc5c(cc3OC)CCN(C)[C@@H]5C2)OCO4)CCN1C,outcome,[1],inactive
CCCCN(CCCC)CCCOC(=O)c1ccc(N)cc1,outcome,[1],inactive
same,Potency,[2],inactive
C[C@H]1O[C@@H](n2cc(F)c(=O)[nH]c2=O)[C@H](O)[C@@H]1O,outcome,[1],inactive
same,Potency,[2],inactive
C#CCN(C)Cc1ccccc1,outcome,[1],inactive
same,Potency,[2],inactive
CO/N=C(\C(=O)N[C@@H]1C(=O)N2C(C(=O)O)=C(CSc3nc(=O)c(O)nn3C)CS[C@H]12)c1csc(N)n1,outcome,[1],inactive
same,Potency,[2],inactive
CC1(C)Oc2ccc(C#N)cc2[C@@H](N2CCCC2=O)[C@@H]1O,outcome,[1],inactive
same,Potency,[2],inactive
CC12CCC(CC1)C(C)(C)O2,outcome,[1],inactive
same,Potency,[2],inactive
N[C@@H](CSSC[C@H](N)C(=O)O)C(=O)O,"activity change, negative = cytotoxic",[1],12% [at 0.597 µM]
same,"activity change, negative = cytotoxic",[2],8.25% [at 0.597 µM]
Nc1nc2c(ncn2CCC(CO)CO)c(=O)[nH]1,outcome,[1],inactive
same,Potency,[2],inactive
